High-throughput results (PubChem)
A selection: hits, their analogues and other compounds. The true share with any hit is near 15%.
ELG1 repair inh: qHTS screen for small molecules that inhibit ELG1-dependent DNA repair in human embryonic kidney (HEK293T) cells expressing luciferase-tagged ELG1; AID 504467, 2011; Potency, µM (highest dose often 46.1 µM), for the others: at the highest dose activity change, negative = inhibition, most hits filed as inhibitors; 330,000 compounds, 2.3% hits; HEK293T ELG1-luciferase reporter, luminescence, 16 h; DNA damage induced by 5-fluorouridine; note: nearly all actives have a fitted effect of over 55% in size
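Overnight (16 hr) co-exposure of 2,000 cells/well to 5-fluorouridine and compound at 37 °C preceded detection. Luciferase was quantified via ONE-Glo luminescence; loss of signal denotes inhibition.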
VP16 counter: VP16 counterscreen qHTS for inhibitors of ROR gamma transcriptional activity. Potency, µM (series often up to 53.6 µM), without a hit: at the top dose activity, negative = inhibition, hits mostly inhibitors. 310,000 compounds, 3.5% hits. Drosophila S2 Gal4-VP16 UAS-luciferase, luminescence, 20 h;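 note: Gal4-VP16 expression switched on by copper sulfate through the metallothionein promoter; nearly all actives have a fitted effect of over 50% in size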
TDP1 cell CPT: qHTS for Inhibitors of human tyrosyl-DNA phosphodiesterase 1 (TDP1): qHTS in cells in presence of CPT | chicken DT40 Tdp1-/-;hTDP1 cells + 20 nM CPT, ATP luminescence, 48 h | Potency, µM (series often up to 46.2 µM), for inactives: at the highest dose activity change, negative = growth inhibition, hits mostly inhibitors | 420,000 compounds, 12% hits | AID 686979, 2013; note: nearly all actives have a fitted effect of over 55% in size
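Cell growth measured by CellTiter-Glo luminescence after a minimum 48 h, 37 C compound exposure with 20 nM CPT in Tdp1-knockout DT40 cells stably expressing hTDP1, seeded 400/well; qHTS titration format.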
TDP1 cell noCPT: qHTS for Inhibitors of human tyrosyl-DNA phosphodiesterase 1 (TDP1): qHTS in cells in absence of CPT. DT40 Tdp1-/- hTDP1 cells, no CPT, ATP luminescence, 48 h. Potency, µM (highest dose often 46.2 µM), for the others: at the highest dose activity change, negative = growth inhibition, actives largely listed as inhibitors. 420,000 compounds, 15% hits. AID 686978, 2013; note: nearly all actives have a fitted effect of over 55% in size
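Growth kinetics read by CellTiter-Glo luminescence after ≥48 hr at 37 °C. Cells: DT40 Tdp1-/- stably carrying human TDP1, 400 per well, compound exposure in the absence of CPT (DMSO vehicle).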
ALOX12 inh: Primary qHTS assay for inhibitors of human arachidonate 12S-lipoxygenase (ALOX12): Round 2; Polyunsaturated fatty acid lipoxygenase ALOX12 (Homo sapiens), P18054; purified 12hLO, xylenol orange hydroperoxide absorbance; AID 1671190, 2021; 580,000 compounds, 1.1% hits; Potency, µM (highest dose often 108 µM), without a hit: at the top dose activity change, negative = inhibition, most hits filed as inhibitors
Target sequence (P18054 whole entry, looked up): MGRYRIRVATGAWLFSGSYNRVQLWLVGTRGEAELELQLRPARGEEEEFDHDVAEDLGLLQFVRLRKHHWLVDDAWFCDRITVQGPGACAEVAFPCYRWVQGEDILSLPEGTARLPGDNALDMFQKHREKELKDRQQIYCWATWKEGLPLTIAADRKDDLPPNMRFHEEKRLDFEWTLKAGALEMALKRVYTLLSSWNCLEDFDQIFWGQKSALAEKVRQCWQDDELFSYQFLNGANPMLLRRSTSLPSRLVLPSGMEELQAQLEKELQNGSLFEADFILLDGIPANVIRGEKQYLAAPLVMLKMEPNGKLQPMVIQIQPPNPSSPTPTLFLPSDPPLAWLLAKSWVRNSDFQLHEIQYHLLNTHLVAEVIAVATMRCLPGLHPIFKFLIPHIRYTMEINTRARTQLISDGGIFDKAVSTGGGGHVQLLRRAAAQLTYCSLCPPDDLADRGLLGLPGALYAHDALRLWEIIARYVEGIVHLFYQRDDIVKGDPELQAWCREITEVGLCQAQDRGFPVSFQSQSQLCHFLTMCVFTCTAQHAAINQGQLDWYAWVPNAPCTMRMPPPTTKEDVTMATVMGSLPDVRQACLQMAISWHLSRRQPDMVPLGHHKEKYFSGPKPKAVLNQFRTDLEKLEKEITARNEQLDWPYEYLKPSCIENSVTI
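Purified human 12hLO at 150 nM in 25 mM Hepes, 0.01% Triton X-100, pH 7.0, preincubated 15 min at room temperature with compound. Reaction started with 40 uM arachidonic acid, 30 min at room temperature. Hydroperoxide measured by Fe-xylenol orange, 573/405 nm absorbance ratio.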
RORgamma inh: qHTS for inhibitors of ROR gamma transcriptional activity; Nuclear receptor ROR-gamma (Mus musculus), P51450; Drosophila S2 Gal4-RORgamma UAS-luciferase reporter, 20 h; Potency, µM (highest dose often 53.6 µM), for the others: top-dose activity change, negative = inhibition, actives largely listed as inhibitors; 310,000 compounds, 5.4% hits; AID 2551, 2010; note: nearly all actives have a fitted effect of over 60% in size
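Stably transfected Drosophila Schneider cells are the test system, with ROR gamma fused to Gal4 and luciferase under UAS control; luminescence is read after 20 hr of 700 uM copper sulfate induction at ambient temperature.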
* = called active by the depositor; u = inconclusive; x = no result given; ! = a repeat was not active; [ ] = dose if it differs, or a comment. Calls come from the whole dose curve; as a rule, active = well fitted curve in the direction sought with a large enough effect; inconclusive = small, poorly fitted or top-dose-only effect, or another doubt; inactive = no such curve, though single readings can be large; an effect the other way counts as inactive or inconclusive. % is set by controls: 0 for no effect and ±100 for the full control effect; potency is the fitted concentration of half-maximal effect.

SMILES	ELG1 repair inh	VP16 counter	TDP1 cell CPT	TDP1 cell noCPT	ALOX12 inh	RORgamma inh
Cc1nnsc1C(=O)Nc1ccc(S(=O)(=O)N2CCC(C)CC2)cc1	7.3µM*	-28%	u	10µM*	1%	27%
O=C(NCCN1CCOCC1)c1ccc2c(c1)N(Cc1c(F)cccc1Cl)C(=O)c1ccccc1S2	16%	1%	u	u	-17%	1%
COc1cccc(CNC(=O)c2ncoc2-c2cccc(C)c2)c1OC	x	x	x	x	9%	x
CCc1cc(C(=O)N2CCN(c3ccccc3OC)CC2)sc1C	u	-3%	u	16µM*	u	3%
COc1ccc(NC(=O)CN2C(=O)C(C)(C)c3cc(S(=O)(=O)N4CCCC4)ccc32)cc1Cl	x	x	x	x	11%	x
N#C/C(=C\c1ccc(N2CCOCC2)o1)C(=O)NC1CCCCC1	6%	1%	-20%	u	u	43%
N#Cc1ccc(OCC(=O)N/N=C2/CC(c3ccccc3)Oc3ccccc32)cc1 (centres undefined)	-4%	11µM*	u	u	13%	11µM*
COc1ccccc1N1CCN(C(=O)COCC(=O)NCCc2ccccc2)CC1	x	x	x	x	3%	x
COc1ccc2[nH]c(C(=O)c3ccccc3)cc2c1	x	-11%	0.13µM*	0.15µM*	2%	-15%
CC(=O)NC(C)(c1ccccc1)c1nc(-c2cccc3cccnc23)cs1 (centres undefined)	x	x	21µM*	15µM*	-1%	x
CC(=O)c1c(N2CCN(C)CC2)[nH]c(-c2ccccc2)nc1=S	2%	-20%	u	16µM*	u	10µM*
CN(Cc1c(C(=O)N/N=C/c2ccccc2O)nnn1-c1nonc1N)C1CCCCC1	x	x	u	6.5µM*	6%	x
O=C1CCC(C(=O)N2CCOCC2)CN1Cc1ccc(Cl)cc1 (centres undefined)	8%	6%	11%	-2%	0%	-24%
CCOc1ccc(Oc2ccc(S(=O)(=O)N3CCOCC3)cc2N)cc1	9.2µM*	3%	u	u	0%	30%
O=C(Nc1ccc(S(=O)(=O)N2CCCCC2c2cccnc2)cc1)c1c(F)cccc1F (centres undefined)	u	-13%	u	u	-13%	27%
CC1CCC(NC(=O)C2CC=CCC2)CC1 (centres undefined)	x	x	x	x	30%	x
O=C(CCC(=O)N1Cc2ccccc2Oc2ncccc21)NCc1cccc(Cl)c1	x	x	u	-15%	-29%	x
COc1cccc2c1C(=O)c1c(O)c3c(c(O)c1C2=O)C[C@](O)(C(C)=O)C[C@H]3O[C@@H]1C[C@H](N)[C@H](O)[C@H](C)O1	x	4.5µM*	x	x	x	5.6µM*
O=C(c1cccc2[nH]ccc12)N1CCC(n2cc(-c3nc(-c4ccccc4)no3)nn2)CC1	x	x	x	x	12%	x
Cc1nc(NC(=O)c2ccco2)sc1C(=O)O	3%	11µM*	6.5µM*	10µM*	-3%	7.1µM*
Cc1cnc(C(=O)N2CCn3c(nnc3[C@@H]3C[C@@H](O)CN3Cc3ccccc3)C2)cn1	x	x	x	x	11%	x
CCCCCn1c(=N)n(CC(O)COc2ccccc2OC)c2ccccc21 (centres undefined)	u	u	3.7µM*	5.8µM*	-8%	u
CCN(CC)c1ccc(C(=O)N2CCC(c3ccncc3)CC2)cc1	x	x	21µM*	3.3µM*	-2%	x
O=C(Oc1ccccc1)N1CCC2(CC1)CN(c1ncccn1)C2	x	u	u	u	3%[57.4 µM]	4%
Cc1ccc(CN2CCCOCCNC(=O)[C@@H]3CCCC[C@@H]32)s1	x	x	x	x	36%	x
SMILES	ELG1 repair inh	VP16 counter	TDP1 cell CPT	TDP1 cell noCPT	ALOX12 inh	RORgamma inh
COc1ccc(OC)c(/C=C/C(=O)OCC(=O)Nc2cccc(C(C)=O)c2)c1	-10%	1%	16µM*	u	-20%	42%
COc1cc(CCNC2=CC(=O)c3ncccc3C2=O)ccc1O	x	x	4.6µM*	5.8µM*	-25%	x
O=C(c1cc(C2CC2)nc2ccc(Br)cc12)N1N=C(C(F)F)CC1(O)C(F)F (centres undefined)	-4%	-12%	16µM*	16µM*	0%	-6%
COc1ccc(/C=C/c2nc3ccccc3n2Cc2ccc(OC)c(OC)c2)cc1	u	u	u	u	-3%	13µM*
O=C(CN1CCN(c2cnn(-c3ccccc3)c(=O)c2Cl)CC1)Nc1ccc2ccccc2c1	x	x	x	x	-32%	x
CCc1nc(CN(C)C(C)c2ccc(S(N)(=O)=O)cc2)cs1 (centres undefined)	x	x	x	x	-30%	x
O=C(CCc1ncc(-c2ccccc2F)o1)Nc1ccc2ccccc2n1	x	x	x	x	-1%	x
CCCCCCSc1ccc(-c2nc3ccc(C)cn3c2NC2CCCCC2)cc1	4%	x	16µM*	18µM*	-38%	x
CN(C)c1ncnc2c1ncn2[C@H]1CN(Cc2ccc(-c3ccccc3)cc2)C[C@@H](CO)O1	x	x	u	15µM*	1%	x
COc1ccc(NC(=O)c2cccc(S(=O)(=O)Nc3ccc(Br)cc3)c2)cn1	u	u	u	23µM*	u	u
CC1(C)CC(=O)/C(=C\c2cccc([N+](=O)[O-])c2)C(C)(C)N1	-7%	u	u	16µM*	-19%	u
N#Cc1nc(C2CC2)oc1N1CCN(Cc2cccc(F)c2F)CC1	x	x	x	x	-24%	x
COc1ccc(NC(=O)c2ccc(-c3nn(C)c(=O)c4ccccc34)cc2)cc1	24%	-3%	3%	3%	4%	-1%
COc1cc2c(cc1OC)CN(C(=O)c1cc(S(=O)(=O)N3CCOCC3)ccc1Cl)CC2	u	3%	u	21µM*	0%	0%[10 µM]
CCC1=NN(C(=O)c2ccc(Cl)cc2)C(O)(c2ccc(C)cc2)C1 (centres undefined)	-29%	25µM*	u	u	u	18µM*
COc1ccc(C(=O)Nc2ccccc2C(=O)N2CCCCCC2)cc1OC	0%	1%	12%	8%	-1%	0%
Cc1ccc(Sc2nnc(Cc3ccccc3)c3ccccc23)cc1	u	u	26µM*	23µM*	u	13µM*
Cc1ccc(Cc2cnc(NC(=O)C3CCCO3)s2)cc1 (centres undefined)	u	-6%	-22%	-29%	-7%	u
COc1ccc2cc(C(=O)N/N=C/c3cc(OC)c(OC)c(OC)c3)[nH]c2c1	u	4%	-22%	-9%	-1%	24%
